The whole screen tested about 5,500 compounds, of which about 2,000 (36%) were called active. Another 18% or so got no clear call; they are omitted. Rule as the data show it: active = normalized growth mostly below about 0.91 (no sharp cut-off); inconclusive = no clear call, values can overlap the other calls; inactive = mostly above about 0.92. This is one part of the list.
Assay: chemical genetic growth profiling, strain panel (AID 1159580);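 also: tested at 20 µM; growth read once vehicle control cultures reached saturation at 30 °C; 1 = growth at the plate median or of vehicle wells; lower values mean less growth of the strain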
Conditions: growth OD

Measured: normalized growth

Oc1cccc(O)c1
inactive: S. cerevisiae deletion strains, locus YJR066W, strain TOR1, active compounds read low 0.971 | S. cerevisiae deletion strains, locus YJR075W, strain HOC1, active compounds read low 1.01 | S. cerevisiae deletion strains, locus YKL009W, strain mrt4, active compounds read low 0.98 | S. cerevisiae deletion strains, locus YKL068W, active compounds read low 0.997 | S. cerevisiae deletion strains, locus YKL085W, strain MDH1 (second series), active compounds read low 0.994 | S. cerevisiae deletion strains, locus YKL085W, strain MDH1, active compounds read low 0.994 | S. cerevisiae deletion strains, locus YKL160W, strain elf1, active compounds read low 1.02 | S. cerevisiae deletion strains, locus YKL190W, strain CNB1, active compounds read low 1.01 | S. cerevisiae deletion strains, locus YKR001C, strain vps1, active compounds read low 0.98 | S. cerevisiae deletion strains, locus YKR026C, strain gcn3, active compounds read low 0.967 | S. cerevisiae deletion strains, locus YKR091W, strain srl3, active compounds read low 0.979 | S. cerevisiae deletion strains, locus YLL001W, strain dnm1, active compounds read low 0.993 | S. cerevisiae deletion strains, locus YLL026W, active compounds read low 1.01 | S. cerevisiae deletion strains, locus YLL041C, strain sdh2, active compounds read low 0.979 | S. cerevisiae deletion strains, locus YLR027C, strain aat2, active compounds read low 0.992 | S. cerevisiae deletion strains, locus YLR039C, strain RIC1, active compounds read low 1.01 | S. cerevisiae deletion strains, locus YLR058C, strain SHM2, active compounds read low 1.01 | S. cerevisiae deletion strains, locus YLR102C, strain apc9, active compounds read low 0.993 | S. cerevisiae deletion strains, locus YLR113W, strain HOG1, active compounds read low 1.01 | S. cerevisiae deletion strains, locus YLR221C, strain rsa3, active compounds read low 0.962 | S. cerevisiae deletion strains, locus YLR258W, strain gsy2, active compounds read low 0.956 | S. cerevisiae deletion strains, locus YLR262C, strain YPT6 (second series), active compounds read low 1 | S. cerevisiae deletion strains, locus YLR262C, strain YPT6, active compounds read low 1.02 | S. cerevisiae deletion strains, locus YLR268W, strain sec22, active compounds read low 0.974 | S. cerevisiae deletion strains, locus YLR320W, strain mms22, active compounds read low 0.944 | S. cerevisiae deletion strains, locus YLR330W, strain CHS5, active compounds read low 1.01 | S. cerevisiae deletion strains, locus YLR342W, strain FKS1 (second series), active compounds read low 0.995 | S. cerevisiae deletion strains, locus YLR342W, strain FKS1, active compounds read low 1 | S. cerevisiae deletion strains, locus YLR357W, strain rsc2, active compounds read low 0.977 | S. cerevisiae deletion strains, locus YLR370C, strain arc18, active compounds read low 0.992 | S. cerevisiae deletion strains, locus YLR371W, strain rom2, active compounds read low 0.992 | S. cerevisiae deletion strains, locus YLR384C, strain iki3, active compounds read low 0.997 | S. cerevisiae deletion strains, locus YLR418C, strain cdc73, active compounds read low 0.961 | S. cerevisiae deletion strains, locus YML016C, strain PPZ1, active compounds read low 1 | S. cerevisiae deletion strains, locus YML032C, strain rad52, active compounds read low 0.983 | S. cerevisiae deletion strains, locus YML120C, strain ndi1, active compounds read low 0.986 | S. cerevisiae deletion strains, locus YML124C, strain tub3, active compounds read low 0.991 | S. cerevisiae deletion strains, locus YMR058W, strain fet3, active compounds read low 0.972 | S. cerevisiae deletion strains, locus YMR078C, strain ctf18, active compounds read low 0.989 | S. cerevisiae deletion strains, locus YMR125W, strain sto1, active compounds read low 0.932 | S. cerevisiae deletion strains, locus YMR129W, active compounds read low 0.974 | S. cerevisiae deletion strains, locus YMR205C, strain PFK2, active compounds read low 0.991 | S. cerevisiae deletion strains, locus YMR223W, strain ubp8, active compounds read low 0.991 | S. cerevisiae deletion strains, locus YMR231W, strain pep5, active compounds read low 0.985 | S. cerevisiae deletion strains, locus YMR263W, strain SAP30, active compounds read low 1.01 | S. cerevisiae deletion strains, locus YMR307W, strain GAS1, active compounds read low 0.989 | S. cerevisiae deletion strains, locus YNL067W, strain RPL9B, active compounds read low 1.02 | S. cerevisiae deletion strains, locus YNL071W, strain lat1, active compounds read low 0.969 | S. cerevisiae deletion strains, locus YNL183C, strain NPR1, active compounds read low 0.951 | S. cerevisiae deletion strains, locus YNL209W, strain ssb2, active compounds read low 0.973 | S. cerevisiae deletion strains, locus YNL233W, strain BNI4, active compounds read low 1.01 | S. cerevisiae deletion strains, locus YNL248C, strain rpa49, active compounds read low 0.957 | S. cerevisiae deletion strains, locus YNL250W, strain rad50, active compounds read low 0.985 | S. cerevisiae deletion strains, locus YNL271C, strain bni1, active compounds read low 0.991 | S. cerevisiae deletion strains, locus YNL298W, strain CLA4, active compounds read low 0.978 | S. cerevisiae deletion strains, locus YNL307C, strain MCK1, active compounds read low 0.988 | S. cerevisiae deletion strains, locus YNL322C, strain KRE1 (second series), active compounds read low 0.967 | S. cerevisiae deletion strains, locus YNR049C, strain mso1, active compounds read low 0.971 | S. cerevisiae deletion strains, locus YNR052C, strain pop2, active compounds read low 0.99 | S. cerevisiae deletion strains, locus YOL006C, strain TOP1, active compounds read low 1.03 | S. cerevisiae deletion strains, locus YOL012C, strain htz1 0.68 | S. cerevisiae deletion strains, locus YOL147C, strain pex11, active compounds read low 0.995 | S. cerevisiae deletion strains, locus YOR001W, strain rrp6, active compounds read low 1.01 | S. cerevisiae deletion strains, locus YOR061W, strain CKA2, active compounds read low 1.01 | S. cerevisiae deletion strains, locus YOR069W, strain VPS5, active compounds read low 1 | S. cerevisiae deletion strains, locus YOR070C, strain gyp1, active compounds read low 0.979 | S. cerevisiae deletion strains, locus YOR080W, strain dia2, active compounds read low 0.987 | S. cerevisiae deletion strains, locus YOR083W, strain WHI5, active compounds read low 0.986 | S. cerevisiae deletion strains, locus YOR106W, strain vam3, active compounds read low 0.983 | S. cerevisiae deletion strains, locus YOR136W, strain idh2, active compounds read low 0.988 | S. cerevisiae deletion strains, locus YOR144C, strain elg1, active compounds read low 0.98 | S. cerevisiae deletion strains, locus YOR184W, strain ser1, active compounds read low 0.977 | S. cerevisiae deletion strains, locus YOR231W, strain MKK1, active compounds read low 1.02 | S. cerevisiae deletion strains, locus YOR265W, strain rbl2, active compounds read low 0.987 | S. cerevisiae deletion strains, locus YOR270C, strain vph1, active compounds read low 0.969 | S. cerevisiae deletion strains, locus YOR290C, strain snf2, active compounds read low 0.922 | S. cerevisiae deletion strains, locus YOR316C, strain cot1, active compounds read low 0.995 | S. cerevisiae deletion strains, locus YPL051W, strain arl3, active compounds read low 1 | S. cerevisiae deletion strains, locus YPL055C, strain LGE1, active compounds read low 1.03 | S. cerevisiae deletion strains, locus YPL078C, strain atp4, active compounds read low 1 | S. cerevisiae deletion strains, locus YPL106C, strain sse1, active compounds read low 0.926 | S. cerevisiae deletion strains, locus YPL240C, strain hsp82, active compounds read low 0.995 | S. cerevisiae deletion strains, locus YPL241C, strain CIN2, active compounds read low 1.01 | S. cerevisiae deletion strains, locus YPL256C, strain CLN2, active compounds read low 1.06 | S. cerevisiae deletion strains, locus YPR119W, strain clb2, active compounds read low 0.959 | S. cerevisiae deletion strains, locus YPR141C, strain kar3, active compounds read low 0.988 | S. cerevisiae deletion strains, locus YPR163C, strain tif3, active compounds read low 0.993 | S. cerevisiae deletion strains, locus YPR167C, strain met16, active compounds read low 0.995 | S. cerevisiae deletion strains, strain wtn01, active compounds read low 0.979 | S. cerevisiae strains, strain wild type, active compounds read low 1
